According to PubChem BioAssay (NCATS):
Results filed as inconclusive are left out. Activity calls are given as the source filed them. Unless noted, the call rests on the fitted dose curve; in most records, active means well fitted curve in the direction sought with a large enough effect; inconclusive means small, poorly fitted or top-dose-only effect, or another doubt; inactive means no such curve, though single readings can be large; an effect the other way counts as inactive or inconclusive.

Assays:
[1] = qHTS assay for small molecule agonists of retinoid X receptor alpha signaling (AID 588544; calls by dose curve;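 on activation: 0% = DMSO basal wells and 100% = reference agonist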); details: HEK293T RXRa-UAS-bla, beta-lactamase reporter, 18 h; 530 nm emission
[2] = biological target: Retinoic acid receptor RXR-alpha (Homo sapiens) (UniProt P19793); experiment: as above; details: HEK293T RXRa-UAS-bla, beta-lactamase reporter, 18 h; series mostly up to 76.7 µM
[3] = biological target: Thyroid hormone receptor beta (Homo sapiens) (UniProt P10828); experiment: qHTS assay for small molecule agonists of thyroid hormone receptor beta signaling (AID 588545; calls by dose curve;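 further: 0% = DMSO only and 100% = 10 nM T3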); details: TR-UAS-bla GripTite HEK 293, beta-lactamase ratio, agonist mode, 18 h, percent of T3 response, DMSO as zero; series mostly up to 76.7 µM
Procedure, shortened: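 TR-UAS-bla-GripTite HEK 293 cells in medium with 2% charcoal/dextran FBS, 0.1 mM NEAA and 1 mM sodium pyruvate were treated with titrated compounds for 18 hrs at 37 C. Beta-lactamase reporter was read with CCF4 dye (ex 405, em 460/530 nm); EC50 from Hill fits.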

[4] = qHTS assay for small molecule antagonists of retinoid X receptor alpha signaling (AID 588546; active means well fitted inhibition curve with a large enough effect in the signal ratio, with a control signal flat, not every such curve was filed as active; the % refers to the signal ratio;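 further: cells stimulated with 9-cis-retinoic acid as agonist; on the % scale 0 is the no-effect control and ±100 the full control effect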); details: HEK293T RXRa-UAS-bla, beta-lactamase ratio, antagonist mode; measured here: W530 green channel, cytotoxicity proxy
Procedure, shortened: (§1)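 Beta-lactamase reporter inhibition, read as CCF4 fluorescence ratio (ex 405, em 460/530 nm) after 2 h at RT. HEK293T UAS-bla cells, 2500/well, were stimulated with 9-cis-RA at 500 or 100 nM final alongside test compound for 18 h at 37 C.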

[5] = biological target: Retinoic acid receptor RXR-alpha (Homo sapiens) (UniProt P19793); experiment: as above; details: HEK293T RXRa-UAS-bla, beta-lactamase ratio, antagonist mode
Procedure, shortened: as §1

[6] = biological target: Thyroid hormone receptor beta (Homo sapiens) (UniProt P10828); experiment: qHTS assay for small molecule antagonists of thyroid hormone receptor beta signaling (AID 588547; active means well fitted inhibition curve with a large enough effect in the signal ratio, with a control signal flat, not every such curve was filed as active; the % refers to the signal ratio;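 further: cells stimulated with 0.4 nM T3 agonist during compound exposure; on the % scale 0 is the no-effect control and ±100 the full control effect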); details: TR-UAS-bla HEK293, beta-lactamase ratio, antagonist mode, 18 h
Procedure, shortened: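 Inhibition of T3-driven (0.4nM final) beta-lactamase reporter activity was measured over 0.59 nM to 92 uM compound after 18 h at 37 C. The cells were GripTite HEK293 TR-UAS-bla in charcoal/dextran-stripped serum, with CCF4 ratio read-out and IC50 from Hill fits.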

[7] = biological target: Voltage-gated inwardly rectifying potassium channel KCNH2 (Homo sapiens) (UniProt Q12809); experiment: qHTS Assay for Small Molecule Inhibitors of the Human hERG Channel Activity (AID 588834); details: U2OS BacMam hERG, FluxOR thallium flux fluorescence; series mostly up to 92.2 µM;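 further: top concentration of the series differs between compounds; on the % scale 0 is the no-effect control and ±100 the full control effect; lower thallium flux fluorescence means stronger hERG block; nearly all actives have a fitted effect of over 50% in size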
Procedure, shortened: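 Blockade is seen as reduced FluxOR thallium-flux fluorescence in U2OS cells expressing hERG from a BacMam construct, in Opti-MEM with 2% FCS. Concentration-response data fitted to the Hill equation for AC50.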

[8] = qHTS assay for small molecule activators of the p53 signaling pathway (AID 651743; active means well fitted activation curve with a large enough effect in the signal ratio, not every such curve was filed as active; the % refers to the signal ratio; further: % of control where 0% means no effect); details: HCT-116 p53RE-bla, beta-lactamase FRET ratio, 16 h; stronger effect = higher value
Procedure, shortened: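 Screen for p53 pathway agonists uses stably transfected p53RE-bla HCT-116 cells, 4,000 per well, treated 16 h at 37 C with compounds in DMSO.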

[9] = qHTS assay for small molecule activators of the nuclear factor-kappa B (NF-kB) signaling pathway (AID 651749; active means well fitted activation curve with a large enough effect in the signal ratio; the % refers to the signal ratio; further: % of control where 0% means no effect); details: NF-kB-bla ME-180 cells, beta-lactamase FRET ratio, 16 h; stronger effect = higher value
Procedure, shortened: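 Stably transfected ME-180 line; NF-kB response element upstream of beta-lactamase. Treatment: compound or DMSO, 16 hr. Detection: fluorescent FRET substrate.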

[10] = qHTS assay for small molecule disruptors of the mitochondrial membrane potential - 1 hr assay (AID 651754; calls by dose curve; further: nearly all actives have a fitted effect of over 35% in size; further: potency means the concentration at half of the fitted maximal effect); details: series mostly up to 92.2 µM
Procedure, shortened: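 Steps: seed HepG2 cells and let attach overnight; pin-transfer compound or vehicle; incubate 1 hr at 37C; add Mito-MPS dye for 30 min; read two-channel fluorescence for monomer and aggregate forms.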

[11] = qHTS assay for small molecule disruptors of the mitochondrial membrane potential - 5 hr assay (AID 651755; calls by dose curve; further: on the % scale 0 is the no-effect control and ±100 the full control effect; nearly all actives have a fitted effect of over 40% in size); details: JC-1-type ratio dye; series mostly up to 92.2 µM
Procedure, shortened: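 HepG2, 2,000 cells/well, overnight attach; cpd or DMSO 5 hr, 37C/5% CO2; Mito-MPS 30 min 37C; fluor 490/535 + 540/590 nm.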

[12] = biological target: Tumor necrosis factor (Homo sapiens) (UniProt P01375); experiment: qHTS assay to identify small molecules that stimulate Tumor Necrosis Factor-alpha (TNF-alpha) secretion (AID 651757; active means well fitted curve in the direction sought with a large enough effect in the signal ratio; the % refers to the signal ratio; further: 0% is about no effect); details: Human cells, HTRF 665/615 ratio; series mostly up to 92.2 µM
Procedure, shortened: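 Secreted TNF-alpha from compound-treated THP-1 cells (17 hrs, 37 C) was quantified with a homogeneous time-resolved fluorescence antibody assay.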

[13] = qHTS assay for environmental chemicals that activate the Aryl hydrocarbon Receptor (AhR) signaling pathway (AID 651777); details: 1A2-DRE human hepatoma cells, luciferase, 24 h; activation: stronger effect = higher value; further: % of control where 0% means no effect; nearly all actives have a fitted effect of over 15% in size
Procedure, shortened: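 1A2-DRE human hepatoma reporter line; 1,200 cells/well; cmpd or DMSO 24 h, 37 C/5% CO2; One-Glo 30 min RT; luciferase lum.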

[14] = biological target: Peroxisome proliferator-activated receptor alpha (Homo sapiens) (UniProt Q07869); experiment: qHTS assay for small molecule agonists of the peroxisome proliferator-activated receptor alpha (PPARalpha) signaling pathway (AID 651778); details: PathHunter PPARalpha complementation, chemiluminescence, 6 h; stronger effect = higher value; further: % of control where 0% means no effect
Procedure, shortened: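 Chemiluminescence from complemented enzyme reported PPARalpha activation in cells after 6 hr of compound treatment at 37 C. The detection reagent was incubated for 60 min at room temperature, and compounds were scored as agonists.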

[15] = biological target: Nuclear receptor ROR-gamma (Homo sapiens) (UniProt P51449); experiment: qHTS assay for small molecule antagonists of the retinoid-related orphan receptor gamma (ROR-gamma) signaling pathway (AID 651802); details: ROR-gamma antagonist cell reporter assay; series mostly up to 92.2 µM;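 further: CHO cells with doxycycline-induced ROR-gamma expression; on the % scale 0 is the no-effect control and ±100 the full control effect; nearly all actives have a fitted effect of over 60% in size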
Procedure, shortened: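 Antagonism is scored as a fall in luminescence from a RORE-luciferase reporter in CHO cells expressing ROR under a TET-inducible promoter, measured 16hr after doxycycline induction in the presence of compound.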

[16] = qHTS assay for small molecule agonists of the antioxidant response element (ARE) signaling pathway measured by Nrf2-dependant transcriptional activity (AID 720636; active means well fitted curve in the direction sought with a large enough effect in the repeat runs; an effect the other way counts as inactive or inconclusive;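 further: HepG2 cells with an ARE-driven luciferase reporter; % of control where 0% means no effect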); details: ARE-luc HepG2, Nrf2 luciferase reporter, 16 h; series mostly up to 92.4 µM
Procedure, shortened: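 Cells: ARE-luc HepG2 with Nrf2-responsive luciferase. Medium contained 1% dialyzed FBS. Compound exposure lasted 16 hr at 37 C and 5% CO2, followed by ONE-Glo luciferase detection.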

[17] = qHTS assay for small molecule antagonists of the retinoid-related orphan receptor gamma (ROR-gamma) signaling pathway - cell viability counter screen (AID 720652; active means well fitted curve in the direction sought with a large enough effect in the repeat runs; an effect the other way counts as inactive or inconclusive;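 further: CHO reporter cells with doxycycline-induced ROR-gamma expression; compound exposure lasted 16 hr before ATP read; on the % scale 0 is the no-effect control and ±100 the full control effect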); details: RORgamma reporter cell line viability counter screen; series mostly up to 92.2 µM
Procedure, shortened: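 Cytotoxicity is quantified via intracellular ATP (CellTiter-Glo luminescence) in doxycycline-induced CHO ROR response element-luciferase reporter cells treated with compound for 16 hr at 37 C, 5% CO2.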

[18] = qHTS assay for small molecule agonists of the antioxidant response element (ARE) signaling pathway measured by Nrf2-dependant transcriptional activity - cell viability counter screen (AID 720653; active means well fitted curve in the direction sought with a large enough effect in the repeat runs; an effect the other way counts as inactive or inconclusive; further: on the % scale 0 is the no-effect control and ±100 the full control effect); details: ARE-bla HepG2 viability, CellTiter-Glo ATP luminescence, 16 h; stronger effect = lower value
Procedure, shortened: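 Cytotoxicity counter screen: intracellular ATP quantified by CellTiter-Glo luminescence in the same ARE-bla HepG2 plates, after 16 h compound exposure and a 2 h beta-lactamase substrate step.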

[19] = qHTS assay to identify small molecules that stimulate interleukin-8 (IL-8) secretion (AID 651758; active means well fitted activation curve with a large enough effect in the signal ratio; the % refers to the signal ratio; further: 0% is about no effect); details: HTRF ratio (665/615); series mostly up to 92.2 µM
Procedure, shortened: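 Secreted IL-8 measured by TR-FRET sandwich (cryptate and XL665 antibodies) from THP-1 cells exposed to compound overnight (16 hrs, 37 C).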

Retinoic acid receptor RXR-alpha (Homo sapiens), sequence (P19793 whole entry, looked up): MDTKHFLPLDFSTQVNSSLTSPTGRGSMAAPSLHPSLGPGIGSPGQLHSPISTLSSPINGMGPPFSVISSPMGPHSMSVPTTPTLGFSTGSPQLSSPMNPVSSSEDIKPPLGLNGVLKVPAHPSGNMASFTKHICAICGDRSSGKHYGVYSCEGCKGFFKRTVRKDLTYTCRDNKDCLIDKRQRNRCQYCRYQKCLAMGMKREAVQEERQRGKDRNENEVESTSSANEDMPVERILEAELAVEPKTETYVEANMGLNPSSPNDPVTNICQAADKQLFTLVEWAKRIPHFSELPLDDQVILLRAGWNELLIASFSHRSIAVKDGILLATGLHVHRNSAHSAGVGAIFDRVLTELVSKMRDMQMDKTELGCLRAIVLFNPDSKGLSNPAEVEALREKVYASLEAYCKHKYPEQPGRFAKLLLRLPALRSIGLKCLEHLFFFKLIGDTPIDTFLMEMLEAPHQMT
Voltage-gated inwardly rectifying potassium channel KCNH2 (Homo sapiens), sequence (Q12809 whole entry, looked up): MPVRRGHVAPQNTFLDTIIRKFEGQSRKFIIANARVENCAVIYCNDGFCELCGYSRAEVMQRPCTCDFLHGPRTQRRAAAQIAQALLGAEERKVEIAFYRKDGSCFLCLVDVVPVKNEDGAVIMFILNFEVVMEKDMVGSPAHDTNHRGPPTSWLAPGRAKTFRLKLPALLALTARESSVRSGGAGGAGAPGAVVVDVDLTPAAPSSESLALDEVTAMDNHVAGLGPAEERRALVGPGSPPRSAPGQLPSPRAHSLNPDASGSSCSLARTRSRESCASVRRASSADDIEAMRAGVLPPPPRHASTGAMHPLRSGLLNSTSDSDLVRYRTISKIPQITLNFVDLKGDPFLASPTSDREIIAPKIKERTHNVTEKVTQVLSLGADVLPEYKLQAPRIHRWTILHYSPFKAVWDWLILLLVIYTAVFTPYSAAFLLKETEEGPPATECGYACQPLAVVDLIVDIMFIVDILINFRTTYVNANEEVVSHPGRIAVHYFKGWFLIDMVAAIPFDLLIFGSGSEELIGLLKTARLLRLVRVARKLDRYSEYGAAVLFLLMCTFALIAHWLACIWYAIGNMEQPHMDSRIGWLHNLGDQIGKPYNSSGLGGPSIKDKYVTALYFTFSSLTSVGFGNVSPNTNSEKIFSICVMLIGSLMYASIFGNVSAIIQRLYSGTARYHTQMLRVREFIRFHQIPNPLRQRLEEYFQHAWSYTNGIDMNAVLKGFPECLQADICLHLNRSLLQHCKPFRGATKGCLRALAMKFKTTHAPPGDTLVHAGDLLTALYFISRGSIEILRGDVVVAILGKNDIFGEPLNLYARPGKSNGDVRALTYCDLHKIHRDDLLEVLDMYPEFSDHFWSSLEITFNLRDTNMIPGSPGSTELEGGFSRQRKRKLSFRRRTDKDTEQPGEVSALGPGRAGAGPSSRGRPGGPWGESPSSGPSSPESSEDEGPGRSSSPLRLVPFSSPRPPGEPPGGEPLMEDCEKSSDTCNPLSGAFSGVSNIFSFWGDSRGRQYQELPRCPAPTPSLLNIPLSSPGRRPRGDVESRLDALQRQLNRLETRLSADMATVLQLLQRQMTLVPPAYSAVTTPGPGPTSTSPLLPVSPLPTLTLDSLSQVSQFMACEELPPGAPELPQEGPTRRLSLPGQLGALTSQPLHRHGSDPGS
Tumor necrosis factor (Homo sapiens), sequence (P01375 whole entry, looked up): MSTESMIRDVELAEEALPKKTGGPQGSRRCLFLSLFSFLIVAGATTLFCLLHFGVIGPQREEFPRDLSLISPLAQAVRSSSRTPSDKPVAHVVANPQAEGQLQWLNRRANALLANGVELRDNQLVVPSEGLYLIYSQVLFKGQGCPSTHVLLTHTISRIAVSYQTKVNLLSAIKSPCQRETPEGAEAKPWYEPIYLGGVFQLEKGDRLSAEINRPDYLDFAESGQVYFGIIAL
Thyroid hormone receptor beta (Homo sapiens), sequence (P10828 whole entry, looked up): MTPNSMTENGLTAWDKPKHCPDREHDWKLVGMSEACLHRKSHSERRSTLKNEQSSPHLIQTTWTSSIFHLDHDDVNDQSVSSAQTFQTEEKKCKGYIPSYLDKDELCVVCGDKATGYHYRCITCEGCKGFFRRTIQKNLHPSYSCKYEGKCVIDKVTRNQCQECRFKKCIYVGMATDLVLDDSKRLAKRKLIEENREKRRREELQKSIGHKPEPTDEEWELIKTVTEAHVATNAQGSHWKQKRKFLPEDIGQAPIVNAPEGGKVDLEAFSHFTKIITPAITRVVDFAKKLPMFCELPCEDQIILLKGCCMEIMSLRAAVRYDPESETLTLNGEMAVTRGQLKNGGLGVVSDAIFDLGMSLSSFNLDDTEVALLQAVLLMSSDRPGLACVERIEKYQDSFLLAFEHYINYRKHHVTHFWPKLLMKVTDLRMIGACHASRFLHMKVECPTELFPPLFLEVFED
Nuclear receptor ROR-gamma (Homo sapiens), sequence (P51449 whole entry, looked up): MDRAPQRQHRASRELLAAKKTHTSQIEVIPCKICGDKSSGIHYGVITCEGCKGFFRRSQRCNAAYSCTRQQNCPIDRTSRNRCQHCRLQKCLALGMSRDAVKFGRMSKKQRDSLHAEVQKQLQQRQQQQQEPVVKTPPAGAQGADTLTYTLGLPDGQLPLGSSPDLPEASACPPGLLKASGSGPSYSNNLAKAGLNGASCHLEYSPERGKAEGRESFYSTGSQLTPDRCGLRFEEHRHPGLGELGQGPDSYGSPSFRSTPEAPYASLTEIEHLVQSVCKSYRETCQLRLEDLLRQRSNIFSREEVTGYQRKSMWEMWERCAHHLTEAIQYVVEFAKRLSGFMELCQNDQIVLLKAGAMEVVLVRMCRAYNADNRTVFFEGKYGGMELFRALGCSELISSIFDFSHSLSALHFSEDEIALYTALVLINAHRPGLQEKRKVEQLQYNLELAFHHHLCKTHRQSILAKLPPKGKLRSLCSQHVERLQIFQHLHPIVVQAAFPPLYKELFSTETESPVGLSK
Peroxisome proliferator-activated receptor alpha (Homo sapiens), sequence (Q07869 whole entry, looked up): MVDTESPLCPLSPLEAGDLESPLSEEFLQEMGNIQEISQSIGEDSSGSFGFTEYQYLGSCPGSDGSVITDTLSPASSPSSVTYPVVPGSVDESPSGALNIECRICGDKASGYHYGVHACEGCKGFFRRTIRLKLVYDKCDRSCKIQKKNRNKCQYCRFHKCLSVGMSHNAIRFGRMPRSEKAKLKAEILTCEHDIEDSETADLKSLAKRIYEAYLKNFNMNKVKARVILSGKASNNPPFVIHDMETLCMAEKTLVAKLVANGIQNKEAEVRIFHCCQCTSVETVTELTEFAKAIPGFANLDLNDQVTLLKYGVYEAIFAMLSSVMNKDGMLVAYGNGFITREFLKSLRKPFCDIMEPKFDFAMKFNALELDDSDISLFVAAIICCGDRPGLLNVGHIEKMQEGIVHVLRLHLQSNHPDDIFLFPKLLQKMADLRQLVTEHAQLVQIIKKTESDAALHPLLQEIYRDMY

Cc1c(C(=O)O)cccc1[N+](=O)[O-]
inactive: outcome [2] | outcome [3] | max response [5] -1.44% | activity change % (negative = inhibition) [6] 12.8% | Potency [7] | activation [8] 1.1% | activation [9] 0.0023% | Potency [10] | Potency [11] | Potency [12] | activation [13] 1.63% | max response [14] -0.685% | Potency [15] | outcome [16] | Potency [17] | max response [18] 17.9%
-4.5%: max response [4]
-9.97%: max response [1]

Nc1cccc(N)c1
inactive: outcome [2] | outcome [3] | max response [5] -3.92% | activity change % (negative = inhibition) [6] -1.36% | Potency [7] | activation [8] -1.04% | activation [9] -0.628% | Potency [12] | activation [13] 4.51% | max response [14] -0.676% | Potency [15] | outcome [16] | Potency [17] | max response [18] -7.64%
0.0667%: max response [1]
active: Potency [10] 21.1 µM
1.75%: max response [4]

CNC(=O)N(c1ccccc1)c1ccccc1
inactive: outcome [2] | outcome [3] | max response [5] -3.69% | activity change % (negative = inhibition) [6] 10.1% | Potency [7] | activation [8] 0.514% | activation [9] 0.192% | Potency [10] | Potency [11] | Potency [12] | activation [13] -0.495% | max response [14] -2.12% | outcome [16] | Potency [17] | max response [18] -11.7%
12.2%: max response [4]
-17.1%: max response [1]

O=[N+]([O-])c1ccccc1CCO
-5.47%: max response [4]
4.35%: max response [1]
inactive: outcome [2] | outcome [3] | max response [5] -8.97% | activity change % (negative = inhibition) [6] 2.13% | Potency [7] | activation [8] -1.31% | activation [9] -0.881% | Potency [10] | Potency [11] | Potency [12] | activation [13] 0.213% | max response [14] -1.29% | Potency [15] | outcome [16] | Potency [17] | max response [18] -3.69%

Cc1ccco1
inactive: outcome [2] | outcome [3] | max response [5] 5.14% | activity change % (negative = inhibition) [6] 12.3% | Potency [7] | activation [8] 2.07% | activation [9] -0.364% | Potency [10] | Potency [12] | activation [13] -0.591% | Potency [15] | outcome [16] | Potency [17] | max response [18] -4.14%
-10.8%: max response [1]
-5.98%: max response [4]

CC(=O)Nc1cccc(N)c1
-0.371%: max response [4]
inactive: outcome [2] | outcome [3] | max response [5] 6.6% | activity change % (negative = inhibition) [6] -3.78% | Potency [7] | activation [8] 1.81% | activation [9] 0.511% | Potency [10] | Potency [11] | Potency [12] | activation [13] -0.0665% | max response [14] -7.63% | Potency [15] | outcome [16] | Potency [17] | max response [18] 1.46%
-8.93%: max response [1]

C=CCCCCCCC=C
-11.6%: max response [1]
inactive: outcome [2] | outcome [3] | max response [5] -6.51% | activity change % (negative = inhibition) [6] -6.39% | Potency [7] | activation [8] 0.568% | activation [9] -0.256% | Potency [10] | Potency [11] | Potency [12] | activation [13] 0.475% | max response [14] 4.13% | Potency [15] | outcome [16] | Potency [17] | max response [18] 5.83%
-1.72%: max response [4]

Nc1cccc2c(=O)[nH][nH]c(=O)c12
-2.09%: max response [4]
-4.82%: max response [1]
inactive: outcome [2] | outcome [3] | max response [5] 12.7% | activity change % (negative = inhibition) [6] -3.76% | Potency [7] | activation [8] -2.14% | activation [9] 0.176% | Potency [11] | activation [13] 0.365% | max response [14] 0.513% | Potency [15] | outcome [16] | Potency [17] | max response [18] 4.98%

c1ccc2n[nH]nc2c1
inactive: outcome [2] | outcome [3] | max response [5] -7.97% | activity change % (negative = inhibition) [6] -7.43% | Potency [7] | activation [8] -4.32% | activation [9] 1% | Potency [10] | Potency [11] | Potency [12] | activation [13] 0.556% | Potency [15] | outcome [16] | Potency [17] | max response [18] 3.37%
-16.6%: max response [4]
-15.8%: max response [1]

C=C(C)C(=O)OCC(C)C
-5.76%: max response [4]
inactive: outcome [2] | outcome [3] | max response [5] -6.82% | activity change % (negative = inhibition) [6] 1.27% | Potency [7] | activation [8] -1.84% | activation [9] 1.27% | Potency [10] | Potency [11] | Potency [12] | activation [13] -0.68% | max response [14] -4.6% | Potency [15] | outcome [16] | Potency [17] | max response [18] -3.35%
-16.8%: max response [1]

Cc1ccc(CO)cc1
-4.09%: max response [1]
inactive: outcome [2] | outcome [3] | max response [5] 0.12% | activity change % (negative = inhibition) [6] 14.7% | Potency [7] | activation [8] -4.79% | activation [9] -1.4% | Potency [10] | Potency [12] | Potency [19] | activation [13] -1.15% | max response [14] 4.64% | Potency [15] | outcome [16] | Potency [17] | max response [18] -0.358%
-4.56%: max response [4]

ON=C1CCCCC1
-11.2%: max response [1]
5.82%: max response [4]
inactive: outcome [2] | outcome [3] | max response [5] 4.41% | activity change % (negative = inhibition) [6] 8.44% | Potency [7] | activation [8] -1.24% | activation [9] -0.0489% | Potency [10] | Potency [12] | Potency [19] | activation [13] 0.388% | max response [14] 1.6% | Potency [15] | outcome [16] | Potency [17] | max response [18] 5.44%

Nc1ccc(Cl)cc1[N+](=O)[O-]
inactive: outcome [2] | outcome [3] | max response [5] -5.85% | activity change % (negative = inhibition) [6] 1.54% | Potency [7] | activation [8] -3.6% | activation [9] -1.3% | Potency [12] | activation [13] 1.69% | max response [14] -2.8% | outcome [16] | max response [18] 0.225%
-5.09%: max response [1]
-5.59%: max response [4]
